“And” between values parts separate entries of the source, which are not always exact repeats. Equal values may be shown once. Records with an inconclusive call do not appear. Values without a mark were called inactive. The source made the active and inactive calls. Calls follow the shape of the dose curve; as a rule, active = well fitted inhibition curve with a large enough effect; inconclusive = small, poorly fitted or top-dose-only effect; inactive = flat fitted curve, though single readings scatter.
Each compound was assayed on KB-3-1 (assay: Cytotoxic Profiling of Annotated Libraries Using Quantitative High-Throughput Screening (AID 1296008; also: nearly all actives have a fitted effect of over 60% in size)). Conditions: Five cell lines viability, CellTiter-Glo ATP luminescence, 48-72 h; max response: active compounds read low.
Method in brief: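 Compounds were pin-transferred onto cells and incubated 48 or 72 hr at 37 degree Celsius, 95% humidity. CellTiter-Glo was added, plates sat 10 min at room temperature, then ATP-coupled luminescence was imaged as the viability read-out.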
For C=Cc1ccccc1, the max response was -0.236%.
C=C1CC2C3CCC4=CC(=O)C=C[C@]4(C)[C@@]3(F)[C@@H](O)C[C@]2(C)[C@@]1(O)C(=O)COC(C)=O (stereo partly specified) was tested, and the max response was 3%.
In the case of CCCCCCCCCCCCCCCCCC(=O)[O][Al], the max response is reported as -8.23%.
With CCn1c(=O)c(-c2ccc(-c3cncs3)cc2Cl)cc2cnc(Nc3ccc(N4CCN(C)CC4)cc3)nc21 the Potency was 10.3 µM (active).
CCN(CC)CCOC(=O)c1ccc(N)cc1Cl gave a max response of 1.25%.
C=C1C(=O)O[C@H]2CC(=C)[C@H]3CC[C@@](C)(O)[C@@H]3CC12 (stereo partly specified) showed a max response of -21.5%.
With CC(C)C[C@@H](N)C(=O)N[C@H]1C(=O)N[C@@H](CC(N)=O)C(=O)N[C@H]2C(=O)N[C@H]3C(=O)N[C@H](C(=O)N[C@H](C(=O)O)c4cc(O)cc(O)c4-c4cc3ccc4O)[C@H](O)c3ccc(c(Cl)c3)Oc3cc2cc(c3O[C@@H]2O[C@H](CO)[C@@H](O)[C@H](O)[C@H]2O[C@H]2C[C@](C)(N)[C@H](O)[C@H](C)O2)Oc2ccc(cc2Cl)[C@H]1O the outcome was “inactive”.
For NCCCC(=O)O, the max response was 2.75%.
C/C(=C(/CCO)SSCC1CCCO1)N(C=O)Cc1cnc(C)nc1N (stereo unspecified) was tested, and the max response was -15.4% and -10.3%.
For O=C(O)CC(O)(CC(=O)O)C(=O)O, the max response was -1.69%.
In the case of Cc1cc(Nc2ccccc2C(=O)O)ccc1Cl, the max response is reported as -5.19%.

Reference: PubChem BioAssay (NCATS)
% is scaled to controls: 0 for no effect and ±100 for the full control effect; potency is read from the fitted curve at half-maximal effect.
